Measured values reported in PubChem BioAssay (NCATS).
Values without a mark were called inactive. The call rests on the fitted dose curve; in most records, active means well fitted inhibition curve with a large enough effect; inconclusive means small, poorly fitted or top-dose-only effect; inactive means no such curve, though single readings can be large or run the other way.

Experiment: qHTS assay for measurement of the activity of small molecule inhibitors on Zika virus induced Caspase-3 activity in human astrocytoma cells (AID 1224859)
Conditions: SNB-19 ZIKV-induced caspase-3/7, luminescence, 6 h; series mostly up to 45.7 µM; activity change, negative = inhibition: at the top concentration
From the text: National Center for Advancing Translational Sciences [NCATS]
Johns Hopkins University School of Medicine
Increase in the Caspase-3 activity indicates an activation of apoptosis cell death pathway caused by Zika virus infection in certain types of neuronal cells including human neural progenitor cells (hNPCs), astrocytes, and astrocytoma cell line (SNB-19). This cell-based caspase-3 activity assay measures the increased caspase-3 activity in the astrocytoma cell line (SNB-19) after a 6-hour Zika virus infection with a luminescence readout. A decrease in the luminescence signal in this assay by small molecule treatment indicates an inhibitory effect of that small molecule on the Zika virus induced caspase-3 activity that may correlate with its effect on reduction of Zika virus caused cell death.
The medium for SNB-19 cells is composed of RPMI 1640 (ATCC, Cat.# 30-2001), 10% fetal bovine serum (FBS) (GE healthcare Life Sciences, Cat.# SH30071.03), and 1% Pen/Strep (Gibco, Cat.# 15140-122). A Caspase-Glo 3/7 assay kit (catalog number G8092; Promega, Madison, WI) was used to detect caspase-3 activity induced by Zika virus infection in human cells. The reagent mixture was reconstituted as described in the protocol from the manufacturer. Polystyrene tissue culture treated and PDL coated white plates were obtained from Greiner Bio-One (Monroe, NC). Cells were seeded in 384- or 1536-well assay plates and cultured at 37 C with 5% CO2 for 16 to 20 hours. The typical cell seeding density in the 1536-well plate assay is 250 cells/well in 3ul medium for SNB-19 cells in tissue culture treated plates. Compounds were added to cells and incubated for one hour before addition of ZIKV solution to cells (2 FFU/cell). After incubation at 37 C with 5% CO2 for 6 hours, the reagent mixture of Caspase-Glo 3/7 assay kit was added to each well, followed by incubation at room temperature for 30 minutes. The luminescence intensity of the assay plates was measured using a ViewLux plate reader (PerkinElmer). Data were normalized by using the cell-containing wells without ZIKV as a negative control (0% induction of caspase 3/7 activity) and wells containing ZIKV infected cells (Caspase-3 activity induced) as a positive control (100% induction of caspase 3 activity). The percentage inhibitions of the increased Caspase-3 activity by small molecule inhibitors were then calculated.

Row | SMILES | activity change, negative = inhibition
1 | C[C@H]1COc2c(C3(N)CC3)c(F)cc3c(=O)c(C(=O)O)cn1c23 | 5.17%
2 | COc1ccc2cc(CCC(C)=O)ccc2c1 | -27%
3 | CC(=O)Oc1cccc(C)c1 | 9.12%
4 | CC(=O)Oc1cccc(O)c1 | 4.52%
5 | O=c1[nH]cnc2nc[nH]c12 | -8.67%
6 | O=C(O)CNC(=O)c1ccccc1I | 8.46%
7 | NC(=O)CCCCC1CCSS1 (stereo not given) | -3.14%
8 | COc1ccc(-c2cc(=O)c3c(O)cc(O[C@@H]4O[C@H](CO[C@@H]5O[C@@H](C)[C@H](O)[C@@H](O)[C@H]5O)[C@@H](O)[C@H](O)[C@H]4O)cc3o2)cc1O | -11%
9 | Cc1c(C)c2c(c(C)c1OC(=O)c1cccnc1)CC[C@@](C)(CCC[C@H](C)CCC[C@H](C)CCCC(C)C)O2 | 2.32%
10 | CO[C@@]1(NC(=O)C(C(=O)O)c2ccc(O)cc2)C(=O)N2C(C(=O)O)=C(CSc3nnnn3C)CO[C@@H]21 (stereo not given in full) | 20.1%
11 | CCC(C)(CN(C)C)OC(=O)c1ccccc1 (stereo not given) | -0.604%
12 | Cc1ccsc1/C=C/C1=NCCCN1C | 12.5%
13 | CN1CCCN=C1COC(=O)C(O)(c1ccccc1)C1CCCCC1 (stereo not given) | -4.81%
14 | COC(=O)N/N=C/c1c[n+]([O-])c2ccccc2[n+]1[O-] | -17.8%
15 | CCCCCC(C)N (stereo not given) | 17.6%
16 | CC(C)=CCC/C(C)=C/CO | -15.5%
17 | CC(C)CCCC(C)CCCC(C)CCCCC(C)CCCC(C)CCCC(C)C (stereo not given) | -2.29%
18 | CCCNC(C)(C)COC(=O)c1ccccc1 | -12.5%
19 | NS(=O)(=O)c1cc(-c2nn[nH]n2)c(NCc2cccs2)cc1Cl | 12.2%
20 | O=C(NCN1CCOCC1)c1cnccn1 | -2.75%

Row | SMILES | activity change, negative = inhibition
21 | CN[C@@H]1[C@@H](O)[C@@H](O[C@@H]2[C@H](O)[C@H](O[C@H]3OC(CN)=CC[C@H]3N)[C@@H](N)C[C@H]2N)OCC1(C)O (stereo not given in full) | -1.23%
22 | NC(=O)N[C@@H](CCC(=O)O)C(=O)O | -0.445%
23 | O=C(Cn1ccnc1[N+](=O)[O-])NCCO | 16.8%
24 | CN1C(=O)CC(c2ccccc2)C1=O (stereo not given) | -12.1%
25 | C[C@@H]1O[C@@H](OC[C@H]2O[C@@H](Oc3c(-c4ccc(O)c(O)c4)oc4cc(O)cc(O)c4c3=O)[C@H](O)[C@@H](O)[C@@H]2O)[C@H](O)[C@H](O)[C@H]1O | 11.7%
26 | CCCCCCCCCCOc1cc2c(=O)c(C(=O)OCC)c[nH]c2cc1OCC | -3.7% [at 4.53 µM]
27 | CC1CCN(CCCC(=O)c2ccc(F)cc2)CC1 | -1.54%
28 | O=c1[nH]c(=O)n([C@H]2C[C@H](O)[C@@H](CO)O2)cc1I | 3.87%
29 | C[N+]1(C)CCCC(OC(=O)C(O)(c2ccccc2)c2ccccc2)C1 (stereo not given) | -5.94%
30 | CC(C)c1cc2c(cc1S(=O)(=O)O)[C@@]1(C)CCC[C@@](C)(C(=O)O)[C@@H]1CC2 | 3.83%
31 | Nc1ccc(S(=O)(=O)c2ccc(N)cc2)cc1 | -8.25%
32 | CC(N)CCCC(C)(C)O (stereo not given) | 8.55%
33 | C=CCN1C[C@H](C(=O)N(CCCN(C)C)C(=O)NCC)C[C@@H]2c3cccc4[nH]cc(c34)C[C@H]21 | 13.2%
34 | COc1nccnc1NS(=O)(=O)c1ccc(N)cc1 | -4.84%
35 | NC(=O)CC[C@@H](N)C(=O)O | 0.213%
36 | Cc1cccc(Nc2ccccc2C(=O)O)c1C | -2.78%
37 | CC(=O)NS(=O)(=O)c1ccc(N)cc1 | 18.1%
38 | NNc1nnc(NN)c2ccccc12 | 10%
39 | CC(=O)N(CC(O)CN(C(C)=O)c1c(I)c(C(=O)NCC(O)CO)c(I)c(C(=O)NCC(O)CO)c1I)c1c(I)c(C(=O)NCC(O)CO)c(I)c(C(=O)NCC(O)CO)c1I (stereo not given) | -0.124%
40 | Cc1ccccc1N=Nc1ccc(N=Nc2c(O)ccc3ccccc23)c(C)c1 | 0.756%
